A selection: hits, their analogues and other compounds. The true share with any hit is near 9.4%.
NPC1 promoter act = NPC1 promoter activation. Huh7 NPC1 promoter luciferase reporter, 24 h. Potency, µM (series often up to 9.22 µM), actives largely listed as activators. 2.4% of 320,000 active. AID 485313; note: nearly all actives have a fitted effect of over 60% in size
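Luciferase expression driven by the NPC1 promoter was measured in stably transfected Huh7 cells after a 24 h compound incubation, using a luciferase reagent and a luminescence read.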
Rab9 promoter act = activators of Rab9 promoter. Huh7 Rab9 promoter-luciferase reporter, luminescence, 24 h. Potency, µM (top dose mostly 9.22 µM), actives largely listed as activators. 2.8% of 320,000 active; note: nearly all actives have a fitted effect of over 60% in size
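Cells were plated at 1500 per well in reduced-serum medium with 10% FBS and left 2 h. Compound in DMSO was then added for 24 h at 37 °C. Reporter signal was read by luminescence after 10 min with luciferase detection reagent.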
SMN2 splice up = enhancers of SMN2 splice variant expression | HEK293 SMN2-luciferase splicing reporter, luminescence, 30-36 h | Potency, µM (titrated, usually from 46.1 µM), hits mostly activators | 2.8% of 210,000 active; note: nearly all actives have a fitted effect of over 55% in size
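HEK293 cells carry an SMN2 […]–luciferase reporter in which exon 7 inclusion puts luciferase in frame. Cells were plated 10-12 h before compound addition, then incubated 30-36 h at 37C. ONE-Glo luminescence was read; sodium butyrate at 4.5 mM final served as control.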
ELG1 DNA repair = inhibitors of ELG1-dependent DNA repair in HEK293T cells; Potency, µM (series often up to 46.1 µM), usual class: inhibitors; HEK293T ELG1-luciferase reporter, luminescence, 16 h; DNA damage induced by 5-fluorouridine; 2.3% of 330,000 active; AID 504467; note: nearly all actives have a fitted effect of over 55% in size
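Step one: seed 2,000 cells per well. Step two: pin-transfer compound or DMSO alongside 5-fluorouridine. Step three: incubate 16 hr, 37 °C, 5% CO2. Step four: add ONE-Glo, wait 30 min, read luminescence.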
ELG1 genotox = genotoxicity induction in ELG1-luciferase HEK293T cells. 1.3% of 330,000 active. AID 504466. HEK293T ELG1-luciferase reporter, luminescence, 16 h. Potency, µM (series often up to 46 µM), most hits filed as activators; note: nearly all actives have a fitted effect of over 60% in size
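Cells (2,000/well) expressing the ELG1-luciferase fusion are dosed by pin tool and kept 16 hr at 37 °C, 5% CO2. Signal comes from ONE-Glo luciferase reagent after 30 min at room temperature.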
FLuc counter = inhibits or activates purified firefly luciferase, miR-21 counter-screen | 6.9% of 360,000 active | P08659 | Potency, µM (top dose mostly 57.5 µM), actives largely listed as inhibitors | purified FLuc, Km substrates, luminescence inhibition; note: nearly all actives have a fitted effect of over 55% in size
Target sequence (P08659 whole entry, looked up): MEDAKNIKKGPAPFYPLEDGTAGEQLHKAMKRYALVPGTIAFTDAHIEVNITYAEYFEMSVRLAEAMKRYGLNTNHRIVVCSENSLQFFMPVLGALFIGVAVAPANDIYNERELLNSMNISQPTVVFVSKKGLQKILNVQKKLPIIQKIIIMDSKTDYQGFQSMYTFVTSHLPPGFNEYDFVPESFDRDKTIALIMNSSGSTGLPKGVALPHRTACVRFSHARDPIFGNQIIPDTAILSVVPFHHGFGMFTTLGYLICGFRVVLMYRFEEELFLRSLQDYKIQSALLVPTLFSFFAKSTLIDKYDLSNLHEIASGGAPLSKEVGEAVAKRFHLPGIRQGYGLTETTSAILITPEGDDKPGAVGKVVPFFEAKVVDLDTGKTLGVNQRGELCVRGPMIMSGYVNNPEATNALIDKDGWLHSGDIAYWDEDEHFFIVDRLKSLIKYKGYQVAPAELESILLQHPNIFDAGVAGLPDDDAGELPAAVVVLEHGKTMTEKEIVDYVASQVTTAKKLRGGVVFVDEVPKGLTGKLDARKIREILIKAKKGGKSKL
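Purified P. pyralis luciferase, 10 nM final, with Km-level 10 uM D-luciferin and 10 uM ATP in 50 mM Tris acetate pH 7.5, 10 mM Mg acetate, 0.01% Tween-20, 0.05% BSA; 6-point qHTS titration about 60 µM downward; luminescence read.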
Hits are given with their value; 0 = inactive; ? = inconclusive; - = no result shown; [ ] = dose if it differs, or a comment. Calls come from the whole dose curve; as a rule, active = well fitted curve in the direction sought with a large enough effect; inconclusive = small, poorly fitted or top-dose-only effect, or another doubt; inactive = no such curve, though single readings can be large; an effect the other way counts as inactive or inconclusive.

SMILES	NPC1 promoter act	Rab9 promoter act	SMN2 splice up	ELG1 DNA repair	ELG1 genotox	FLuc counter
COc1ccc(Cn2ccnc2SCC(=O)Nc2cc(C(F)(F)F)ccc2Cl)cc1	-	-	-	-	-	0
CN1\C(=C/C=C/C=C/C=[N+](C)C)C(C)(C)c2ccccc21	0	0	0	0	0	8.5µM
CNS(=O)(=O)c1cn(CC(=O)N2CCN(c3ccc(C)cc3C)CC2)cc1S(=O)(=O)NC	-	-	-	-	-	0
CN1CCN(C(=S)NC(=O)c2ccc(C(C)(C)C)cc2)CC1	0	0	0	0	0	?
CCN(CCn1cccn1)C(=O)c1cc(COc2cc(C)ccc2C)on1	3.5µM	3.5µM	-	?	?	9.5µM
CCOC(=O)N1CCC(NC(=O)c2cc3cc4cc(OC)ccc4nc3o2)CC1	0	0	0	23.1µM	0	?
CCN(CC)c1ccc2cc(-c3nc4ccccc4[nH]3)c(=O)oc2c1	0.28µM	0.1µM	0	?	0.15µM	0.076µM
CCS(=O)(=O)N1CCC(c2nc(-c3ccc(C(F)(F)F)cc3)no2)CC1	0	0	0	6.31µM	0	0
O=C(CSc1nnc(SCc2ccccc2)s1)N/N=C/c1ccc(C(=O)O)cc1	0	0	-	0	0	2.39µM
COc1cc(-c2noc(CCCC(=O)NC3CCCCC3)n2)cc(OC)c1OC	0	0	0	5.2µM	0	0
O=C(N/N=C/C=C/c1ccccc1)c1cccs1	?	1.8µM	?	?	0	15µM
COc1ccc(NC(=S)Nc2ccccn2)c(OC)c1	?	?	11µM	?	?	?
COc1ccc2c(=O)c(-c3ccccc3)coc2c1	0.71µM	0.79µM	11µM	?	0	3µM
Cc1ccccc1CNC(=O)c1ccc2[nH]c(C)c(C)c2c1	-	-	-	-	-	0
Cn1c(CCNC(=O)c2ccco2)nc2cc(NC(=O)c3ccco3)ccc21	?	?	11.2µM	?	?	23.9µM
COc1cc(/C=C2\N=C3CCCCCN3C2=O)ccc1O	0	0	?	?	?	16.9µM
O=C(CN1C(=O)c2cccnc2Oc2ccc(Cl)cc21)NCCCN1CCCCC1	-	-	-	-	-	0
CCCc1nc2ccc(NC(=O)NCCC(=O)OCC)cc2c(=O)n1Cc1ccc(Cl)cc1	0	0	0	21µM	0	0
CC(=O)N1c2ccc(S(=O)(=O)N3CCN(c4cc(Cl)ccc4C)CC3)cc2CC1C (stereo not drawn)	-	-	-	-	-	0
Nc1cccc(C#Cc2ccc3c(=O)c4ccccc4oc3c2)c1	0	0.56µM	-	?	?	?
Cc1cccc2cc(/C=N/NC(=O)c3ccncc3)c(Cl)nc12	0	0	-	0	0	0
COC(=O)Cc1c(C)c2ccc3c(c2oc1=O)CN(Cc1ccc(Cl)cc1)CO3	-	-	0	-	-	0
CC(C)Oc1cccc(C(=O)Nc2ccc(CN3CCOCC3)cc2)c1	0	0	0	?	0	12µM
CCC(=O)Nc1cc(OC)c(NC(=O)c2ccccc2)cc1OC	0	0	?	0	0	0
O=C(NCCC1=CCCCC1)c1ccc2c(=O)n3nc(Nc4ccccc4)sc3nc2c1	-	-	-	-	-	0
SMILES	NPC1 promoter act	Rab9 promoter act	SMN2 splice up	ELG1 DNA repair	ELG1 genotox	FLuc counter
Cc1ccc(S(=O)(=O)N2CCOCC2)cc1C(=O)OCC(=O)N1CCCCC1	-	-	-	0	0	-
Cc1ccc(S(=O)(=O)Nc2ccc(O)c3ccccc23)c(C)c1	0	0	-	16.4µM	0	0
O=S1(=O)N=C(Nc2nncs2)c2ccccc21	0	0	0	0	0	19µM
O=C(CSc1ccc(-c2cccc([N+](=O)[O-])c2)nn1)N1CCCC1	0	0	0	?	0	0
CCOC(=O)c1ccc(NC(=O)c2cc3ccccc3o2)cc1	?	?	0	0	0	9.5µM
CCN1CCN(Cc2ccc(NC(=O)c3ccc(C)c(NC(=O)c4ccc5n[nH]nc5c4)c3)cc2C(F)(F)F)CC1	0	0	-	0	0	19µM
Cn1c(Cl)c(/C=N/OC(=O)c2ccccc2Cl)c2ccccc21	0	0	0	?	0	6.7µM
O=c1c2cn[nH]c2[nH]c(=S)n1-c1ccccc1	0	0	0	0	0	0
O=C(N/N=C1/CCc2ccccc21)C1CC1	0	0	0	?	?	?
COC(=O)COc1ccc2c(=O)c(-c3ccccc3OC)coc2c1	0	0	0	0	0	0
Cc1cc(C(=O)N/N=C/c2ccc(O)c([N+](=O)[O-])c2)n[nH]1	0	0	0	?	0	?
CCOc1cc(/C=C2/C(=O)NN(c3cccc(Cl)c3)C2=O)ccc1O	0	0	-	0	0	24µM
N#CCCCS(=O)(=O)c1ccccc1	-	-	0	-	-	-
Cc1nc(N2CCOCC2)c2cc(-c3ccccc3)sc2n1	0	0	0	?	0	21µM
CCN(C(=O)c1ccco1)c1nnc(-c2cccnc2)s1	?	?	-	?	?	13µM
Cn1c(/N=C/c2cc(Cl)ccc2O)nc2ccccc21	0	0	0	0	0	0
Cc1ccc(-c2cc(N)n3nc(-c4ccc(C)cc4)cc3n2)cc1	0	0	0	0	0	0
N/C(=N\c1nc2ccccc2o1)NC(=O)c1ccc(Cl)cc1	0	0	?	?	0	0
CO/S(=N\S(=O)(=O)c1ccc(Cl)cc1)c1ccc([N+](=O)[O-])cc1 (stereo not drawn)	0	0	-	-	-	-
COc1ccc(OC)c(NC(=O)NCc2cccnc2)c1	0	0	-	0	0	0
COc1ccc(-c2noc(N(c3ccc(F)c(Cl)c3)c3nc(-c4ccc(OC)c(OC)c4)no3)n2)cc1OC	-	-	0	-	-	0
Cc1ccn2cc(-c3ccc(NS(=O)(=O)c4ccccc4)cc3)nc2c1	0	0	0	0	0	?
COCCNC(=O)Cc1c(C)c2c(cc(C)c3c(C(C)(C)C)coc32)oc1=O	0	0	-	0	0	2.69µM
CCCCNc1c(CN)cnc2cc(Cl)ccc12	-	-	0[9.22 µM]	-	-	-
Cc1c([N+](=O)[O-])c(C(=O)Nc2ccc3c(c2)OCCO3)nn1C	?	?	13µM	?	12µM	?
SMILES	NPC1 promoter act	Rab9 promoter act	SMN2 splice up	ELG1 DNA repair	ELG1 genotox	FLuc counter
COc1ccc(/C=N/NC2=NCCCCC2)c(OC)c1	0	0	?	0	0	17µM
C[C@@H]1CN(C(=O)c2cc(COc3cccc(C(F)(F)F)c3)on2)C[C@H](C)O1	0	0	-	14.6µM	0	0
COc1ccc(NC(=O)CSc2nncs2)cc1S(=O)(=O)N1CCCCC1	-	-	-	0	0	-
O=S(=O)(c1ccccc1)N1c2cc(Cl)ccc2Oc2nc3ccccc3nc21	0	0	?	0	0	13.5µM
COc1ccc(-c2ccc(C(=O)C3CC3)cc2)cc1	2.82µM	1.78µM	-	?	2.91µM	1.51µM
CCOc1ccc(CCNC(=O)c2nn(C)c3c2CSc2ccccc2-3)cc1	-	-	-	-	-	0
O=C(CSc1nc2c(c(=O)[nH]1)CN(Cc1ccc3c(c1)OCO3)CC2)Nc1ccc(F)c(F)c1	-	-	-	-	-	0
O=C(/C=C/c1ccc(O)cc1)c1ccccc1	0	?	-	?	?	2.69µM
CCc1ccc(C(=O)N/N=C/c2cccc3ccccc23)nc1	0	0	?	?	?	5.4µM
Cc1ccc(C(=O)N2c3nc(-c4ccco4)nn3C3(CCCCC3)[C@@H]3CCCC[C@@H]32)cc1	-	-	-	-	-	0

Assay outcomes: PubChem BioAssay, National Center for Advancing Translational Sciences (NCATS)
